Shiga inhibitor: A qHTS for Small Molecule Inhibitors of Shiga Toxin | inhibition, % at 38.7 µM | AID 2315, 2010 | Vero cells, Shiga toxin protein synthesis inhibition reporter | hit rate 9.2% among 290,000; in the data active means inhibition mostly above about 28%, no sharp cut-off; inactive means mostly below about 43%; further: 0% is about no effect
NS1 inh: qHTS Assay for Inhibitors of Influenza NS1 Protein Function; AID 2326, 2010; hit rate 0.4% among 270,000; Potency, µM (doses to about 46.1 µM), for inactives: at the top dose activity, positive = more growth; calls by dose curve; further: potency means the concentration at half of the fitted maximal effect; actives are rising curves; nearly all actives have a fitted effect of over 50% in size
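S. cerevisiae expressing influenza A NS1, grown in glucose, washed, then diluted 1:100 into pH 6.0 -URA galactose medium with 23 nl compound. Growth recovery read as OD600; NS1-free strain serves as control.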
Giardia FBPA inh: qHTS Assay for Inhibitors of Fructose-1,6-bisphosphate Aldolase from Giardia Lamblia; A8B2U2; purified Giardia FBPA; Potency, µM (highest dose often 59.6 µM), inactives show at the highest dose activity, negative = inhibition, most hits filed as inhibitors; hit rate 0.71% among 290,000; further: potency means the concentration at half of the fitted maximal effect; on the % scale 0 is the no-effect control and ±100 the full control effect; nearly all actives have a fitted effect of over 55% in size
Target sequence (A8B2U2 whole entry, looked up): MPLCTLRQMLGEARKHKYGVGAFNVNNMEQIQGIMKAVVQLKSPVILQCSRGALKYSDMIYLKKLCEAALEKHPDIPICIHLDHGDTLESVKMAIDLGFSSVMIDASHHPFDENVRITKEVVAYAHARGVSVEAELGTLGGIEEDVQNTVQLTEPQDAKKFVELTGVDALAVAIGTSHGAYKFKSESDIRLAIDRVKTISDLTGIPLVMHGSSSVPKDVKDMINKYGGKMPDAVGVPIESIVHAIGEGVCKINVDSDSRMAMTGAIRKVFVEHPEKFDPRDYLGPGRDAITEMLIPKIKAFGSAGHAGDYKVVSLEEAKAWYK
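40 nM FBPA preincubated 10 min at RT with compound (up to 57.5 uM final), then substrate plus GAPDH/TPI/NAD/arsenate coupling and diaphorase/resazurin added. Fluorescence read after 20 min at RT, 525/598 nm.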
Cycloheximide cs: Cycloheximide Counterscreen for Small Molecule Inhibitors of Shiga Toxin. cell reporter, cycloheximide protein synthesis inhibition counterscreen. max response, %. hit rate 12% among 300,000; in the data active means max response mostly above about 13%, no sharp cut-off; inactive means mostly below about 14%; further: read at 38.3 µM for the half of the compounds with a filed dose; 0% is about no effect
LmPK inhibitor: qHTS Assay for Inhibitors of Leishmania Mexicana Pyruvate Kinase (LmPK). Q27686. purified LmPK, Kinase-Glo ATP luminescence, 1 h. Potency, µM (highest dose often 57.5 µM), for inactives: at the top dose activity change, negative = inhibition, usual class: inhibitors. hit rate 0.37% among 290,000; further: potency means the concentration at half of the fitted maximal effect; on the % scale 0 is the no-effect control and ±100 the full control effect
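In 50 mM imidazole pH 7.2 with 7 mM MgCl2, LmPK (0.1 nM) turned over PEP (0.5 mM) and ADP (0.1 mM) for 1 h at room temperature. Luciferase read-out of ATP.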
An asterisk follows results filed as active; i = inactive; ? = inconclusive; . = not tested or not shown; ! = not confirmed by another sample; [ ] = another dose, or the depositor's remark. Sampled rows, rich in hits. Any-hit rate of the full collection: about 14%. Unless noted, the call rests on the fitted dose curve; in most records, active means well fitted curve in the direction sought with a large enough effect; inconclusive means small, poorly fitted or top-dose-only effect, or another doubt; inactive means no such curve, though single readings can be large; an effect the other way counts as inactive or inconclusive.

SMILES | Shiga inhibitor | NS1 inh | Giardia FBPA inh | Cycloheximide cs | LmPK inhibitor
Cc1cccc(C)c1OCc1cc(C(=O)NCc2cn(C)nc2C)no1 | 8 | 0% | 11% | 13* | -5%
Cc1cc(C(=O)N2CCN(c3ccc(F)cc3)CC2)on1 | 3 | -7% | 12% | -3 | 0%
Cc1ccc(Sc2ncccc2NC(=O)c2ccccc2Cl)cc1 | 27 | -2% | -1% | -1 | 4%
Cc1ccc(-c2cc(C(=O)N3CCN(c4ccc(F)cc4)CC3)c3ccccc3n2)o1 | 45 | -63% | 0% | 29* | 2%
O=C(N/N=C/C1CC=CCC1)c1cc2ccccc2cc1O (stereo unspecified) | 39 | ? | -17% | 13* | -1%
COc1cc(OC)c2ccc(=O)oc2c1C(CC(=O)N1CCCC1)c1ccc(N(C)C)cc1 (stereo unspecified) | 30 | -27% | 4% | 22*! | 1%
CCn1cc(/C=C/C(=O)Nc2ccn(Cc3c(F)c(F)cc(F)c3F)n2)cn1 | -6 | 2% | 0% | -3 | -13%
COc1ccc(C2C(C(C)=O)=C(O)C(=O)N2c2ccc(O)cc2)cc1 (stereo unspecified) | -6 | 9% | -9% | -1 | -3%
O=C(Nc1ccc(O)cc1)c1cc2ccccc2c(=O)s1 | 113* | 2% | -4% | 56* | -2%
CC(C)C[C@@H](CC(=O)N[C@@H](CCC(=O)O)CC(=O)O)NC(=O)[C@@H]1CCCC[C@H]1NC(=O)C[C@H](CCCN)NC(=O)C[C@H](Cc1c[nH]c2ccccc12)NC(=O)[C@@H]1CNCC[C@H]1N | . | . | 1% | . | .
Brc1cccc(-c2nc(-c3ccncc3)no2)c1 | 12 | -6% | 5% | 11 | 15%
CCC(=O)Oc1ccc(-c2nc(-c3cccnc3)no2)cc1 | 32* | -53% | 1% | 22* | 7.9µM*
CSc1ccccc1OCc1cc(C(=O)NCCc2nc(C)cc(C)n2)no1 | 43* | -3% | 14% | 24* | -10%
O=S(=O)(Nc1cccnc1)c1cccc2cccnc12 | . | 11% | . | . | .
c1ccc([C@H]2CNCc3ccccc32)cc1 | . | . | 4% | . | .
CCCCCn1c(=O)[nH]c2cc(C(=O)NCCN3CCCCC3C)ccc2c1=O (stereo unspecified) | -1 | 0% | 8% | -8 | -4%
CCOc1ccc(N2C(=O)CC(NCC#N)C2=O)cc1 (stereo unspecified) | 4 | -66% | -3% | -3 | -1%
C#CCNC(=O)C1=C[C@H](c2ccccc2)C[C@H](OCCCCO)O1 | 10 | 1% | ? | 12 | 5%
O=C(O)c1cc(-c2ccc(-c3ccc(F)cc3)o2)nc2ccccc12 | 30* | -9% | 20µM* | 37 | 0%
Cc1ccc(-c2nc(-c3ccncc3)no2)cc1 | 72* | -4% | 10% | 52* | -11%
CN(C)c1ccnc2sc(C(=O)NCc3ccccc3)c(N)c12 | 56 | -112% | 3% | 21 | 3%
CCCc1nnc(NC(=O)c2cc3ccccc3o2)s1 | 41 | -20% | . | 13* | -1%
Cc1ccc(SCC(=O)OCC(=O)NC(C)c2ccc(Br)cc2)cc1 (stereo unspecified) | -10 | . | . | 3 | 1%
CCN(C(=O)c1ccc(NC(=O)c2ccco2)cc1)c1ccccc1 | -11 | 3% | . | 1 | -7%
Cc1ccc(-c2nc(-c3cccnc3)no2)cc1 | 90* | -49% | 0% | 48* | -30%
SMILES | Shiga inhibitor | NS1 inh | Giardia FBPA inh | Cycloheximide cs | LmPK inhibitor
CCN(CC)c1ccc(NC(=O)c2ccco2)c(C)c1 | 28 | 11% | -4% | 15* | 3%
CCOCCc1nnc(NC(=O)c2cccc(F)c2)s1 | 41* | -32% | 3% | 20* | -21%
O=C(CCCSc1nnc(Nc2ccccc2F)s1)N1CCOCC1 | 59* | . | -5% | 39* | -6%
CC(NC(=O)c1ccc(Cl)cc1)c1nnc(SCC(=O)NC2=NCCS2)n1C (stereo unspecified) | -6 | 0% | -9% | -1 | -2%
Cc1cccc(-n2nc([N+](=O)[O-])c(=NCc3cccnc3)n2O)c1 | 16 | -18% | -7% | 24 | 0%
CC(C)(C)OC(=O)N1Cc2ccccc2C[C@H]1C(=O)NCC(=O)Nc1ccc2c(c1)OCCO2 | 114* | 3% | -2% | 52* | 1%
C#CCNC(=O)C1=C[C@@H](c2ccc(Br)cc2)C[C@@H](OCCCCO)O1 | 35* | -5% | -24% | 13* | 3%
CN(C)c1ccc(/C=N/NC2=NS(=O)(=O)c3ccccc32)cc1 | -3 | -6% | ? | -3 | -3%
Cc1ccc(/C=N/Nc2ccc(Cl)nn2)cc1 | 45* | -5% | 5% | 13* | -1%
O=[N+]([O-])c1nn(-c2ccc3c(c2)OCCO3)n(O)c1=NCc1ccc(F)cc1 | 92* | -14% | -2% | 103* | -9%
CCc1noc(C)c1C(=O)Nc1ccccc1C(C)(C)C | 8 | -7% | 9% | 2 | 4%
CC(=O)c1ccc(NC(=O)Cn2cnc(S(=O)(=O)N3CCc4ccccc43)c2)cc1 | 12 | 2% | -9% | 7 | 0%
O=C(c1cccc(F)c1)N1CCC[C@@]2(CCN(Cc3ccncc3)C2)C1 | . | . | -5% | . | .
O=c1c(O)c(-c2ccc(O)c(O)c2)oc2c(O)c(O)cc(O)c12 | . | . | 7.1µM* | . | .
O=C(CN(Cc1ccccc1Cl)S(=O)(=O)c1ccc(Cl)cc1)N/N=C/c1ccc(C(=O)O)cc1 | -6 | 6% | . | 7 | -5%
CSc1nsc(SC)c1NC(=O)OCc1ccccc1 | 45 | -33% | . | 22* | 0%
N=C1C(c2ccccc2)=C(O)CN1c1ccccc1 | -16 | 0% | 3% | 2 | 2%
CC(C)(C)CC(=O)Nc1nnc(CCc2ccccc2)s1 | 93 | 8% | 13% | 29* | -4%
COc1ccc(S(=O)(=O)NCC2CCC(C(=O)O)CC2)cc1 (stereo unspecified) | 1 | ? | 1% | -7 | 10%
CCCNC(=O)OCc1cccnc1Sc1ccc(C)cc1 | 98* | . | 3% | 31* | 2%
Cc1ccc(NC(=O)Cc2c[nH]c3ccccc23)cc1S(=O)(=O)N1CCCCCC1 | -6 | 23% | -17% | -1 | 4%
Oc1ccc(/C=N/N=C/c2ccc(O)c(O)c2)cc1O | 21* | 15% | ? | 23* | -6%
OC(CNCCc1ccc(Cl)cc1)COc1cc(Cl)ccc1Cl (stereo unspecified) | -2 | -4% | -3% | -1 | 11%
Cc1sc2nc(-c3ccccc3)oc(=O)c2c1C | 113* | . | 10% | 66* | 0%
COc1ccc(Cc2nc(-c3cccs3)no2)cc1OC | 29 | -67% | 0% | 24* | 0%
Oc1c(CN2CCc3ccccc3C2)cc(Cl)c2cccnc12 | -5 | -96% | ? | -3 | 15%

Screens deposited in PubChem BioAssay by National Center for Advancing Translational Sciences (NCATS).
